From PubChem BioAssay
PostGolgi yeast: phenotypic screen on post-Golgi transport, primary screen; AID 739, 2007; inhibition, % at 10 µM; 0.9% of 98,000 active; post-Golgi transport phenotypic cell assay;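 note: yeast cells grown in 1536-well plates; yeast grown about 18 h at 30C before absorbance read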
PostGolgi ctrl: growth inhibition of yeast control strain, primary screen, counter-screen for post-Golgi transport modulator project. AID 738, 2007. 5% of 98,000 active. efflux-deficient yeast background strain, growth absorbance A615, 16 h. inhibition, % at 10 µM
CYP2C9 inh: blockers of cytochrome P450 2C9 activity – biochemical, luminescence, ADME assay, primary screen. CYP2C9 Supersomes, luciferin-H conversion. 20% of 96,000 active. inhibition, % at 5 µM. AID 777, 2007. P11712;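 active = blocking of liver enzyme CYP2C9 beyond about 50% at 5 µM, limit read from the data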
CYP2C9 activ: human CYP2C9 activators, primary screen, biochemical, luminescence | Cytochrome P450 2C9 (Homo sapiens), P11712 | recombinant CYP2C9, luciferin-H conversion; hits give high values; factor 1 = untreated enzyme, 0 = blocked | activation factor at 5 µM | 1.4% of 96,000 active | AID 1024, 2008;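 active = activation factor of 2 or more for CYP2C9 at a 5 µM dose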;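 note: 0 = sulfaphenazole-blocked wells and 1 = vehicle-only wells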
CYP2C19 inh: blockers of cytochrome P450 2C19 activity – biochemical, luminescence, ADME assay, primary screen; P33261; CYP2C19 Supersomes, luciferin-H EGE luminescence, 30 min; inhibition, % at 5 µM; 21% of 96,000 active;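 active = CYP2C19 inhibition above a set limit at 5 µM in the primary screen, cut at about 50% in these data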;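 note: plate controls were negative control wells for no effect and 2.5 mM tranylcypromine positive control for full effect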
Target sequence (P33261 whole entry, looked up): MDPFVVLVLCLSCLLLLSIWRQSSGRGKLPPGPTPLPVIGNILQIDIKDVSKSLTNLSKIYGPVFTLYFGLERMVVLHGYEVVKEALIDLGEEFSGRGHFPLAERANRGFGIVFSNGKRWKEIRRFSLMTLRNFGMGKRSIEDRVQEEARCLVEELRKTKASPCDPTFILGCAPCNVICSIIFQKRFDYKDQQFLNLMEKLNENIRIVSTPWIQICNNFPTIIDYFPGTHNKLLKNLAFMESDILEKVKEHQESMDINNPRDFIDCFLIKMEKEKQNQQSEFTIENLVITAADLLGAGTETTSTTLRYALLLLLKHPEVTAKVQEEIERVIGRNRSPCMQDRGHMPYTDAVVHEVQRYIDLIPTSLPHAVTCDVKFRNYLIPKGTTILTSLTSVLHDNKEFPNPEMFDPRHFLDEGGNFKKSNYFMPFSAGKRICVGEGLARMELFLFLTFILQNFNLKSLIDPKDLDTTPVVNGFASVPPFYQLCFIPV
CYP2C19 act: human CYP2C19 activators, primary screen, biochemical, luminescence; Cytochrome P450 2C19 (Homo sapiens), P33261; recombinant CYP2C19, luciferin-H EGE luminescence; hits give high values; 0 = fully inhibited enzyme, 1 = untreated enzyme; activation factor at 5 µM; 96,000 tested, under 10 active; AID 1025, 2008;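 active = activation factor of at least 2 at 5 µM in the primary screen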;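 note: 0 = wells with 2.5 mM tranylcypromine and 1 = vehicle-only wells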
The depositor's hits bear a star; x = not tested or not shown. A selection: hits, their analogues and other compounds. The true share with any hit is near 32%. Cut-off read from the data, not from the text of the source, unless noted: active = inhibition above about 30%; inactive = the rest.

SMILES | PostGolgi yeast | PostGolgi ctrl | CYP2C9 inh | CYP2C9 activ | CYP2C19 inh | CYP2C19 act
COC(=O)c1ccc(NC(=O)CNC(=O)C2CCCCC2)cc1 | -7.9 | -10.3 | 37.0 | 0.6 | -2.5 | 1
COc1ccc(OC)c(N2Cc3cc(C)c(C)cc3C2)c1 | -2.6 | 0.7 | 88.5* | 0.1 | 1.6 | 1
Cc1cccc2cc(COC(=O)COc3ccccc3)c(=O)[nH]c12 | 21.5 | 9.9 | -12.3 | 1.1 | -11.0 | 1.1
Cc1nc(SCC(=O)NCc2ccco2)c2c3c(sc2n1)CCCC3 | -5.7 | 4.4 | 36.6 | 0.6 | 24.1 | 0.8
COc1ccccc1OCc1ccc(C(=O)NCc2ccco2)o1 | 7.4 | 6.3 | 24.0 | 0.8 | 75.6* | 0.2
COc1ccc(/C=N/n2c(SC)nnc2-c2ccccc2)c(OC)c1OC | 0.2 | 5.5 | 67.4* | 0.3 | 78.8* | 0.2
O=S(=O)(NCc1cccs1)c1cccc2cccnc12 | -8.8 | -1.1 | -183.7 | 2.8* | 27.8 | 0.7
O=C(CC(=O)c1ccccc1O)c1ccc(F)cc1 | 8.0 | 57.9* | 10.7 | 0.9 | 48.8 | 0.5
CC(C)(C)NC(=O)Cn1c(-c2nonc2N)nc2ccccc21 | -4.4 | -0.3 | 76.2* | 0.2 | 62.5* | 0.4
CCc1ccc(C(=O)COc2ccc(NC(C)=O)cc2)cc1 | -18.9 | -7.0 | 77.3* | 0.2 | 87.5* | 0.1
c1cncc(-c2noc(CC3CCCCC3)n2)c1 | -8.7 | 24.6 | -9.2 | 1.1 | 80.5* | 0.2
O=C(COc1cccc2ccccc12)N1CCN(c2ccccn2)CC1 | 7.8 | 15.2 | -125.4 | 2.3* | 95.3* | 0
CC1=C(C(=O)Nc2cccnc2)C(c2ccc3c(c2)OCO3)C2=C(CCCC2=O)N1 (stereo not drawn) | 8.9 | 5.3 | 39.9 | 0.6 | 20.1 | 0.8
CCn1c(=O)cc(SCC(=O)N2CCN(C3CCCCC3)CC2)c2ccccc21 | 10.0 | 13.1 | -142.6 | 2.4* | 64.7* | 0.4
CCCCn1nnnc1NCc1ccc(N(CC)CC)cc1 | 0.7 | 8.2 | 49.9 | 0.5 | 74.3* | 0.3
O=C(NCC12CC3CC(CC(C3)C1)C2)c1nn2cccnc2c1Cl | 3.5 | 15.1 | 1.2 | 1 | 27.0 | 0.7
CCCn1nc2cc(C(=O)N(CC)c3ccc(OC)cc3)ccc2c1OCC | -5.8 | 12.8 | 25.5 | 0.7 | 16.8 | 0.8
Cc1cc(C)nc(N/N=C/C(Cl)=C/c2ccccc2)n1 | 30.8* | -1.2 | -5.6 | 1.1 | 1.6 | 1
NC1=NC(c2ccc(F)cc2)n2c(nc3ccccc32)N1 (stereo not drawn) | -0.5 | 4.8 | 6.8 | 0.9 | 67.3* | 0.3
Cc1ccsc1-c1nc(CSCC(=O)N2CCN(c3ccccc3)CC2)c(C)o1 | 0.2 | 22.1 | 23.9 | 0.8 | 62.6* | 0.4
Cc1cccc(C)c1NC(=O)CSc1nnc(-c2ccoc2C)n1C | 0.0 | 9.5 | -1.3 | 1 | 32.3 | 0.7
CCOC(=O)C(NCc1ccco1)(NC(=O)c1ccccc1)C(F)(F)F (stereo not drawn) | 13.0 | -2.0 | 43.6 | 0.6 | 75.9* | 0.2
C=C(C)C(=O)Nc1ccc(OC(F)(F)C(F)F)c(NC(=O)C(=C)C)c1 | 1.1 | 12.0 | -1.3 | 1 | -6.8 | 1.1
COC(=O)NCc1ccc2c(c1)OCO2 | 1.4 | 8.2 | -15.2 | 1.2 | -2.3 | 1
CC(C)Sc1nc2c(c(=O)[nH]1)C(c1cccs1)C1=C(CC(C)(C)CC1=O)N2 (stereo not drawn) | 2.2 | 3.5 | 68.4* | 0.3 | 32.9 | 0.7
SMILES | PostGolgi yeast | PostGolgi ctrl | CYP2C9 inh | CYP2C9 activ | CYP2C19 inh | CYP2C19 act
Cc1ccc(S(=O)(=O)N2CC3(C)CN(S(=O)(=O)c4ccc(C)cc4)CC(C)(C2)C3=O)cc1 | -3.5 | 4.7 | -5.6 | 1.1 | -12.1 | 1.1
O[C@@H]1C2CCCC1[C@]1(O)CCCCC1C2 (stereo partly drawn) | 2.6 | 1.5 | 61.5* | 0.4 | 11.4 | 0.9
C=CCc1cc(C=O)cc(OC)c1OCc1c(Cl)cccc1Cl | -2.7 | 14.0 | 38.7 | 0.6 | 7.1 | 0.9
COc1ccc2c(c1)C(=O)CC(c1ccccc1F)O2 (stereo not drawn) | 2.9 | 16.8 | -13.1 | 1.1 | 86.8* | 0.1
Cc1cc(NS(=O)(=O)c2ccc(NC(=O)c3cc(-c4cccnc4)nc4ccc(Cl)cc34)cc2)no1 | -6.1 | 34.9* | 41.3 | 0.6 | 4.9 | 1
CC(=O)N1CCN(CCN=CC2=C(O)CC(c3ccc(Cl)cc3)CC2=O)CC1 (stereo not drawn) | 17.3 | 17.1 | 14.6 | 0.9 | 12.4 | 0.9
O=C(C1CCN(S(=O)(=O)c2ccc(F)cc2)CC1)N1CC=C(c2ccccc2)CC1 | -1.6 | 8.6 | 18.5 | 0.8 | 18.2 | 0.8
CN(C)c1nc(-c2ccc([N+](=O)[O-])cc2)cs1 | 1.6 | 6.3 | 4.3 | 1 | 30.6 | 0.7
CCOC(=O)c1[nH]c2c(c1C)C(=O)CC(c1ccco1)C2 (stereo not drawn) | 14.7 | 4.5 | 59.8* | 0.4 | 18.6 | 0.8
O=C(CN(Cc1ccccc1)S(=O)(=O)c1ccc(F)cc1)NCCC1=CCCCC1 | 3.1 | 18.8 | 45.6 | 0.5 | 19.2 | 0.8
CCOC(=O)N1CCN(C(=O)c2cnn3ccccc23)CC1 | -3.6 | 2.6 | 5.3 | 0.9 | 42.8 | 0.6
COC(=O)c1ccc(Nc2cc(C)nc(-c3ccccc3O)n2)cc1 | 4.9 | -5.1 | 59.1* | 0.4 | 21.1 | 0.8
O=C1c2ccccc2C(=O)N1CCCCSc1nnc2c(Cl)cc(Cl)cn12 | -4.2 | 16.9 | 17.1 | 0.8 | 48.9 | 0.5
COc1ccc2[nH]c(=O)c(CN(C(C)=O)c3cccc(C)c3)cc2c1 | 0.2 | 9.6 | 39.9 | 0.6 | 24.2 | 0.8
O=C(c1cccs1)N(CCO)Cc1cc2cc3c(cc2[nH]c1=O)OCCO3 | -4.3 | 0.6 | 11.0 | 0.9 | -1.6 | 1
CC(=O)Nc1ccc(S(=O)(=O)NCC(C)NS(=O)(=O)c2ccc(NC(C)=O)cc2)cc1 (stereo not drawn) | -9.5 | 37.3* | 3.5 | 1 | 8.6 | 0.9
O=C(COC(=O)CC12CC3CC(CC(Br)(C3)C1)C2)NC(=O)NCc1ccco1 | 0.3 | 16.6 | 64.5* | 0.4 | 46.1 | 0.5
CC1=C(C(=O)N2CCOCC2)C(c2ccccc2F)C2=C(CCCC2=O)N1 (stereo not drawn) | 1.9 | 15.7 | -4.4 | 1 | 9.5 | 0.9
O=C(C1CCCO1)N1CCN(S(=O)(=O)c2ccccc2)CC1 (stereo not drawn) | -16.1 | 35.9* | 10.2 | 0.9 | 31.4 | 0.7
CC(C)C(C(=O)Nc1nccs1)c1ccccc1 (stereo not drawn) | 4.2 | 5.4 | 51.8* | 0.5 | 68.1* | 0.3
c1ccc(-c2cc(N3CCOCC3)nc3ccccc23)cc1 | 12.7 | 22.9 | 22.4 | 0.8 | 14.5 | 0.9
CC(C)(C)n1nnnc1C(c1cccs1)N(Cc1ccc(Cl)cc1)CC1CCCO1 (stereo not drawn) | -4.3 | 8.8 | 29.1 | 0.7 | 30.6 | 0.7
